Experimental data reported in ChEMBL document CHEMBL3988442, “University of Dundee, Small-Polar-MMV Screening Library” (2021).
Values joined by “and” are separate entries in the source; they are usually repeats but may differ in a detail not shown here. Identical values can stand only once. The whole screen tested about 67,000 compounds, of which about 40 (0.06%) showed an effect of 50% or more. The entries come from a sample that favours strong results as a whole.

biological target: T1, Coenzyme A biosynthesis bifunctional protein CoaBC (Mycobacterium tuberculosis (strain ATCC 25618 / H37Rv)) (UniProt P9WNZ1); experiment: Biomol Green assay for MtCoaBC inhibitor, OD650 read; format: functional; set-up: scale not given: in the data most compounds retested in dose-response had high values; conditions: 30 µM
T1 sequence (whole entry): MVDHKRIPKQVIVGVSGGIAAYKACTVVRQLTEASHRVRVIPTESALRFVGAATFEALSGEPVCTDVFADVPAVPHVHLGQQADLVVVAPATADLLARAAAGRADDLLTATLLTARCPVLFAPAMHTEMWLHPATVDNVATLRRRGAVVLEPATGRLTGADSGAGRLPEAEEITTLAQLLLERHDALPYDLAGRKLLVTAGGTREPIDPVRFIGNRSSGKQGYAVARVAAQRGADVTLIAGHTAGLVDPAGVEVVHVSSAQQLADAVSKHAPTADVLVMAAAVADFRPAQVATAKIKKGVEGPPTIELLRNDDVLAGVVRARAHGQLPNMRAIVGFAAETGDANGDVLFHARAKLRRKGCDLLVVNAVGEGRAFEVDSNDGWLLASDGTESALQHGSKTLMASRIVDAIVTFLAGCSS

How did the Percent Effect turn out when `CN(Cc1ccco1)[C@@H]1CN(Cc2ccsc2)C[C@@H]2CCCO[C@@H]21` was run?
Its Percent Effect is 5.46%.

With `CN1C(=O)CO[C@H]2CN(C(=O)Nc3ccc(F)cc3)C[C@H]21` as the compound, how does the Percent Effect read?
Its Percent Effect is 9.63%.

Which Percent Effect does the source give for `Cc1occc1C(=O)N1C[C@H]2CCCC(OCc3cccnc3)[C@H]2C1` (some centres not stated) here?
The Percent Effect was 7.49%.

For `Cc1cc(S(=O)(=O)Nc2cccc(I)c2)sc1C(=O)O`, which Percent Effect is on record?
Its Percent Effect is 2.58%.

With `CNC(=O)[C@H]1C[C@@H]2CN(S(=O)(=O)c3ccc(C)cc3)C[C@@H]2N1C` as the compound, how does the Percent Effect read?
Its Percent Effect is 1.63%.

With `COc1ccc(NC2(C(=O)N3CCn4cncc4C3)CCCC2)cc1` as the compound, how does the Percent Effect read?
The Percent Effect was 8.96%.

With `CC(C)N(Cc1ccc(Cl)c(Cl)c1)C(=O)Cn1cncn1` as the compound, how does the Percent Effect read?
The Percent Effect was 5.66%.

How did the Percent Effect turn out when `O=C1[C@H]2CN(C3CCOC3)C[C@H]2CN1c1ccccc1` (some centres not stated) was run?
Its Percent Effect is 2.66%.

How did the Percent Effect turn out when `CC(C)(C)N1CCCN(C(=O)c2csc(S(N)(=O)=O)c2)CC1` was run?
The Percent Effect was -6.17%.

With `COCCN1C(=O)[C@]2(CC[C@@H]3CN(S(=O)(=O)CC(C)C)C[C@@H]32)N=C1C` as the compound, how does the Percent Effect read?
Its Percent Effect is -3.81%.

How did the Percent Effect turn out when `Cc1cc(N2CCC(O)CC2)nc(C)n1` was run?
The Percent Effect was 11.1%.

With `CC(C)(C)OC(=O)NCC(=O)NCc1ccc(Cl)s1` as the compound, how does the Percent Effect read?
The Percent Effect was 7.73%.

With `Cc1noc(C)c1CN1C[C@@H]2COC[C@H](C(=O)N3CCCCO3)[C@@H]2C1` as the compound, how does the Percent Effect read?
The Percent Effect was 0.259%.

For `CC(=O)Nc1ccc(Oc2ccc(CN3CCCC3)cc2F)cc1`, which Percent Effect is on record?
Its Percent Effect is 9.5%.

How did the Percent Effect turn out when `CCc1nc2n(n1)CC(NCc1cc(OC)c3c(c1)OCO3)CC2` (configuration not stated) was run?
Its Percent Effect is -7.88%.

How did the Percent Effect turn out when `CN1CCCCC1c1cncc(N2CCC(O)CC2)n1` (configuration not stated) was run?
Its Percent Effect is -0.526%.

How did the Percent Effect turn out when `COc1cccc(S(=O)(=O)N2CCN(C)[C@@H]3CS(=O)(=O)C[C@@H]32)c1` was run?
The Percent Effect was -2.92%.

For `CC(C)CCN1C[C@H]2C[C@H](C(=O)N3CCCC3)[C@@H](C1)O2`, which Percent Effect is on record?
The Percent Effect was 1.46%.

`CC(NC(=O)CN1CCCC1=O)c1ccc(Cl)s1` (configuration not stated) was tested. Which Percent Effect did it give?
Its Percent Effect is -0.806%.

Which Percent Effect does the source give for `COC1CCN(CCNC(=O)NC(C)c2cccc(Cl)c2)CC1` (configuration not stated) here?
The Percent Effect was -0.455%.

With `O=C(NC1CC1)[C@@H]1CCO[C@@H]2CCN(C3CCCC3)C[C@H]21` as the compound, how does the Percent Effect read?
The Percent Effect was 7.17%.

With `Cc1ccc(NC2(C(=O)N3CCn4cncc4C3)CCCCC2)cc1C` as the compound, how does the Percent Effect read?
Its Percent Effect is 4.82%.

Which Percent Effect does the source give for `O=C1CO[C@@H]2CNC[C@H]2N1CC1CC1` here?
The Percent Effect was 0%.

`O=C(NCCc1cccs1)[C@H]1CO[C@H]2CCN(C3CCC3)C[C@H]2C1` was tested. Which Percent Effect did it give?
The Percent Effect was 6.17%.

With `COc1cc(O)cc2c1C(=O)CC(c1ccc(O)cc1)O2` (configuration not stated) as the compound, how does the Percent Effect read?
Its Percent Effect is 65.2% and 48.7%.

`O=C(NCC1CC1)[C@@H]1CCO[C@@H]2CCN(c3ncccn3)C[C@@H]21` was tested. Which Percent Effect did it give?
Its Percent Effect is 0.323%.

How did the Percent Effect turn out when `CN(Cc1nnc2n1CCC2)S(=O)(=O)c1ccc(Br)cc1Cl` was run?
Its Percent Effect is -1.49%.

For `O=C(C1CC1)N1CCN2C[C@H](c3ccccc3)[C@@H](CO)[C@H]2C1`, which Percent Effect is on record?
Its Percent Effect is -2.91%.

Which Percent Effect does the source give for `CC(C)c1nc(C(=O)N2C[C@H]3CC[C@@H]2CN(C2CCOCC2)C3)cs1` here?
Its Percent Effect is 5.66%.

Which Percent Effect does the source give for `O=S(=O)(CCCn1cncn1)Cc1ccccc1Cl` here?
Its Percent Effect is 0%.

With `Cn1cc(C(=O)N2CC[C@@]3(O)CCN(C4CCCCC4)C[C@H]3C2)cn1` as the compound, how does the Percent Effect read?
The Percent Effect was 0.467%.

Which Percent Effect does the source give for `Cc1cccc(CN2C[C@H]3CCC[C@@]3(COCc3csc(C)n3)C2)n1` here?
The Percent Effect was 3.06%.

`COCC(C)N1CCN(CCc2ccc3c(c2)CCO3)CC1` (configuration not stated) was tested. Which Percent Effect did it give?
Its Percent Effect is 4.17%.

With `O=C(NCCC(=O)N1CCCC1)c1cccnc1` as the compound, how does the Percent Effect read?
The Percent Effect was 0.943%.

Which Percent Effect does the source give for `CN(C)C(=O)CN1C[C@@H]2CC[C@H](C1)N(C/C=C/c1ccc(F)cc1)C2` here?
The Percent Effect was -5.7%.

`Cc1nc(CN2CC[C@H]3[C@@H]2CCC(=O)N3c2cnn(C)c2)cs1` was tested. Which Percent Effect did it give?
Its Percent Effect is -3.58%.

With `CCS(=O)(=O)N1C[C@H]2CN(Cc3cccc(F)c3)C(=O)[C@H]2C1` as the compound, how does the Percent Effect read?
The Percent Effect was -7.25%.

Which Percent Effect does the source give for `CNC(=O)[C@H]1C[C@@H]2CN(C(=O)c3ccncc3)C[C@@H]2N1S(C)(=O)=O` here?
The Percent Effect was 2.59%.

With `O=C(O)COc1ccc(CN2CCCC(Cc3cccnc3)C2)cc1` (configuration not stated) as the compound, how does the Percent Effect read?
Its Percent Effect is 0.485%.

`CC(C)NC(=O)[C@@]12CCO[C@@H]1CCN(Cc1ccc3c(c1)OCO3)C2` was tested. Which Percent Effect did it give?
The Percent Effect was -0.976%.

`O=C(NC1CCN(C2CC2)CC1)c1cn(-c2ccc(Cl)cc2)nn1` was tested. Which Percent Effect did it give?
The Percent Effect was 3.19%.

For `COCc1nc2cc(NCc3ccc(C)o3)ccc2o1`, which Percent Effect is on record?
The Percent Effect was 13%.

Which Percent Effect does the source give for `Cc1cnc(N2C[C@H]3CCN(CC4CC4)C[C@@H]3C2)nc1` here?
The Percent Effect was -28.5%.

For `O=C1N[C@@H]2CCN(C(=O)C3CCC3)[C@@H]2C(=O)N1c1ccc(F)cc1`, which Percent Effect is on record?
Its Percent Effect is 0.226%.

With `CN(C)c1ncc(C(=O)N2C[C@H]3C[C@H](Oc4ccccc4)C[C@H]3C2)cn1` as the compound, how does the Percent Effect read?
Its Percent Effect is 12.4%.

How did the Percent Effect turn out when `Cc1cn[nH]c1C1COCCN1Cc1ccsc1` (configuration not stated) was run?
Its Percent Effect is -1.45%.

With `CN(C)c1ncc2c(n1)CN(C1CC(C)(C)NC(C)(C)C1)C2=O` as the compound, how does the Percent Effect read?
The Percent Effect was 0.231%.

Which Percent Effect does the source give for `O=C1COC2(CCN(Cc3ccoc3)CC2)CN1CCn1cccn1` here?
The Percent Effect was -3.75%.

With `CCO[C@H]1CN(C(=O)c2ccnnc2)[C@@H]2COC[C@H]12` as the compound, how does the Percent Effect read?
The Percent Effect was -7.56%.

How did the Percent Effect turn out when `COCc1nc2cc(NCc3cc[nH]n3)ccc2o1` was run?
The Percent Effect was 10.3%.

How did the Percent Effect turn out when `COc1ccc(-n2cc(CNC(=O)c3ccccn3)nn2)cc1` was run?
The Percent Effect was 6.21%.

For `O=C(O)c1cc(-n2cc3c(n2)CCC3)cc(S(=O)(=O)NC2CCCC2)c1`, which Percent Effect is on record?
The Percent Effect was -0.121%.

How did the Percent Effect turn out when `Cc1ccc(N2CC[C@H]3OCC[C@@]3(C(=O)N(C)C)C2)nn1` was run?
Its Percent Effect is 2.24%.

How did the Percent Effect turn out when `Cc1ccc(OCC(=O)N2CCN[C@H]3CS(=O)(=O)C[C@H]32)cn1` was run?
The Percent Effect was 12%.

`Cc1cnn(CC2CCCN2Cc2ncc(-c3ccccc3)o2)c1` (configuration not stated) was tested. Which Percent Effect did it give?
The Percent Effect was 2.73%.

Which Percent Effect does the source give for `c1csc(CN2CCO[C@H]3[C@H](OCCN4CCCC4)CC[C@@H]32)n1` here?
The Percent Effect was 5.46%.

How did the Percent Effect turn out when `COc1ccc(CCC2CCCN(CC(=O)O)C2)cc1` (configuration not stated) was run?
Its Percent Effect is 0.988%.

For `CCOC(=O)[C@]12CCCN(Cc3ccco3)C[C@H]1CN(CCN(C)C)C2`, which Percent Effect is on record?
The Percent Effect was 3.17%.

How did the Percent Effect turn out when `O=C(c1ccco1)N1CC[C@@H]2[C@H]1CCC(=O)N2c1ccccc1` was run?
The Percent Effect was 3.58%.

For `Cc1cccc2c1nc(COCC(=O)O)n2-c1ccsc1`, which Percent Effect is on record?
The Percent Effect was 5.35%.

Which Percent Effect does the source give for `COCc1cccc(C(=O)N2C[C@H]3CC[C@@H]2CN(Cc2cscn2)C3)n1` here?
The Percent Effect was 1.53%.

For `CNC(=O)N1CC[C@@H]2CN(Cc3ccccc3)S(=O)(=O)[C@@H]2CC1`, which Percent Effect is on record?
Its Percent Effect is 1.48%.

With `CC(C)OC(=O)N1C[C@H]2CC[C@@H]1CN(Cc1cccnc1)C2` as the compound, how does the Percent Effect read?
Its Percent Effect is 5.14%.

For `O=C(c1cscn1)N1C[C@@H]2C[C@@H](c3nnc(C4CC4)o3)O[C@@H]2C1`, which Percent Effect is on record?
Its Percent Effect is 0.38%.

With `O=C1NCCO[C@H]2CN(C(=O)c3cccs3)CC[C@@H]12` as the compound, how does the Percent Effect read?
Its Percent Effect is 2.96%.

How did the Percent Effect turn out when `Cc1noc([C@H]2C[C@@H]3CCN(CC4CC4)C[C@H]3O2)n1` was run?
Its Percent Effect is -1.9%.

For `O=C1OCCN1CC(=O)N1C[C@H]2CC[C@@H]1CN(C(=O)c1cccnc1)C2`, which Percent Effect is on record?
Its Percent Effect is 7.56%.
